# Compound activity from PubChem.
# Tb PGK inh: qHTS Assay to Find Inhibitors of Phosphoglycerate Kinase. PGK/GAPDH coupled, Kinase-Glo luminescence, 60 min. actives 0.043% (n = 380,000). Potency, µM (top dose mostly 57.5 µM), hits mostly inhibitors; also: nearly all actives have a fitted effect of over 60% in size
#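 Luminescent ATP detection (Kinase-Glo Plus) follows a 60-minute room-temperature incubation, with wells lacking PGK as controls. Buffer: 100 mM TEA (pH 7.6), 5 mM MgCl2, 0.01% Tween-20. Coupling enzyme GAPDH (100 nM final) supplies unstable 1,3-BPG in-well.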
# ELG1 DNA repair: qHTS screen for small molecules that inhibit ELG1-dependent DNA repair in human embryonic kidney (HEK293T) cells expressing luciferase-tagged ELG1; HEK293T ELG1-luciferase reporter, luminescence, 16 h; DNA damage induced by 5-fluorouridine; AID 504467, 2011; actives 2.3% (n = 330,000); Potency, µM (titrated, usually from 46.1 µM), usual class: inhibitors; also: nearly all actives have a fitted effect of over 55% in size
#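 Reporter activity after DNA damage by 5-fluorouridine is monitored. Compound-treated cells incubate 16 hr at 37 °C, then ONE-Glo is added for 30 min before luminescence reading.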
# PKM2 act: qHTS Assay for Activators of Human Muscle isoform 2 Pyruvate Kinase | actives 0.34% (n = 260,000) | Potency, µM (titrated, usually from 57.5 µM), most hits filed as activators | purified PKM2, Kinase-Glo ATP luminescence, activation; response scale: 0% is enzyme alone, no compound | AID 1631, 2009 | Pyruvate kinase PKM (Homo sapiens), P14618; also: nearly all actives have a fitted effect of over 55% in size
# Target sequence (P14618 whole entry, looked up, canonical isoform): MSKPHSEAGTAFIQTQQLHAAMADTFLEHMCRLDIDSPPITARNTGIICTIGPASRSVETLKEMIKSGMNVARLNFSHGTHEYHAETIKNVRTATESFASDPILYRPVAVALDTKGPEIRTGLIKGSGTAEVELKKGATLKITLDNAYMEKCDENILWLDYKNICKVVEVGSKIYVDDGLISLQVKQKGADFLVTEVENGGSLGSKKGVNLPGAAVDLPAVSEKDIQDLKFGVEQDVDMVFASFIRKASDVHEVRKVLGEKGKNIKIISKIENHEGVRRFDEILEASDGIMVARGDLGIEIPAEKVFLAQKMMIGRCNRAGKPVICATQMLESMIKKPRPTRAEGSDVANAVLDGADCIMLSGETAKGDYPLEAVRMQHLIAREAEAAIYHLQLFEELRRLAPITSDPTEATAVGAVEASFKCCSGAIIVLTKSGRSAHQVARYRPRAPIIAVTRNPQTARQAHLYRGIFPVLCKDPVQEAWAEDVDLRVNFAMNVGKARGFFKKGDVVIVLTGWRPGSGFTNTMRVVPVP
#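 Kinase-Glo luminescence reports ATP generated from ADP (0.1 mM) and PEP (0.5 mM) by purified hPK-M2 after 1 h at room temperature, pH 7.2 imidazole buffer; intermediate enzyme activity allows detecting inhibitors and activators.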
# Rango-impB inh: qHTS Assay for Inhibitors of Rango (Ran-regulated importin-beta cargo) - Importin beta complex formation | Potency, µM (titrated, usually from 92.2 µM) | actives 0.031% (n = 340,000) | AID 540263, 2011 | Importin subunit beta-1 (Homo sapiens), Q14974 | Rango CFP/YFP FRET sensor + importin beta, 45 min; calls by dose curve; also: nearly all actives have a fitted effect of over 15% in size
#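 Inhibition scored from the CFP 486 nm/YFP 530 nm FRET ratio 45 min after adding 0.125 microM importin beta to 50 nM Rango biosensor preincubated 5 min with compound (room temperature, PBS with DTT, Tween-20, BSA). No-importin wells as positive control.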
# Tb PFK inh: qHTS Assay to Find Inhibitors of T. brucei phosphofructokinase | actives 0.17% (n = 330,000) | AID 485367, 2010 | ATP-dependent 6-phosphofructokinase (Trypanosoma brucei brucei), O15648 | T. brucei PFK, ADP-Glo luminescence | Potency, µM (series often up to 57.5 µM), actives largely listed as inhibitors; also: nearly all actives have a fitted effect of over 60% in size
#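 In TEA buffer at pH 8.0 with 5 mM MgCl2, enzyme (1.25 nM) converted F6P (0.5 mM) and ATP (0.1 mM) for 45 min at room temperature. ADP product was read by luciferase luminescence.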
# Rango dissoc inh: qHTS Assay for Inhibitors of RanGTP induced Rango (Ran-regulated importin-beta cargo) - Importin beta complex dissociation; Snurportin-1 (Homo sapiens) + GTP-binding nuclear protein Ran (Homo sapiens) + Importin …; actives 0.071% (n = 340,000); Biochemical FRET Rango-importin beta, RanGTP-induced dissociation; Potency, µM (top dose mostly 46.1 µM); AID 540253, 2011; calls by dose curve; also: nearly all actives have a fitted effect of over 45% in size
#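 Compounds preincubate 5 min with complex of recombinant Rango and importin beta in PBS with 1 mM DTT. Ran (0.6 uM) loaded with 2 mM GTP plus 0.2 uM RCC1 starts dissociation; FRET is recorded 45 min later.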
# Numbers stand for hits; . = inactive; ? = inconclusive; / = no result given; [ ] = dose if it differs, or a comment. Shown are actives, neighbours in structure and some others; about 2.4% of the full set was active somewhere. Unless noted, calls follow the shape of the dose curve; as a rule, active = well fitted curve in the direction sought with a large enough effect; inconclusive = small, poorly fitted or top-dose-only effect, or another doubt; inactive = no such curve, though single readings can be large; an effect the other way counts as inactive or inconclusive.
SMILES,Tb PGK inh,ELG1 DNA repair,PKM2 act,Rango-impB inh,Tb PFK inh,Rango dissoc inh
CCCN1CCN(CCCNC(=O)c2cnn(-c3ccc(F)cc3)c2-n2cccc2)CC1,.,/,/,/,/,/
CC(C)(C)c1ccc(/C=C(\c2nc3ccccc3[nH]2)S(=O)(=O)c2ccccc2)cc1,.,/,/,.,/,.
COc1ccc(Cl)cc1C(=O)Nn1c(C)nc2ccccc2c1=O,/,.,.,.,.,.
O=C1/C(=C/c2cccs2)Sc2ccccc21,.,?,.,?,.,18µM
O=C(NCc1ccc2c(c1)OCO2)C1CCN(S(=O)(=O)c2cccs2)CC1,.,.,8.9µM,.,.,.
COc1ccc2c(COC(=O)[C@@H]3CCCN3S(=O)(=O)c3ccc(Cl)cc3)cc(=O)oc2c1,.,.,/,.,.,.
C=CC[C@H](CC(=O)N(CCO)Cc1ccccc1)C(=O)NC[C@H](OC(=O)[C@@H](CC=C)Cc1ccc(F)cc1)c1ccccc1,.,15µM,/,.,.,.
CCOC(=O)CSc1nc2c(sc(=S)n2-c2ccc(OCC)cc2)c(=O)[nH]1,.,20.6µM,.,.,.,.
COCCNC(=O)CN1C(=O)c2cccnc2Oc2ccc(Cl)cc21,.,/,/,/,/,/
Cc1ccc(S(=O)(=O)/N=C2\C=C(Nc3cccc(C(=O)O)c3)C(=O)c3ccccc32)cc1,.,23µM,.,.,.,.
CCNc1nc2c(c(=O)[nH]c(=O)n2C)n1CC(C)C,.,.,.,.,.,.
COc1cccc(CNC(=O)Cn2nc(C)c3c(C)n(-c4ccc(C)cc4)nc3c2=O)c1OC,.,.,/,.,.,.
O=C(CCS(=O)(=O)c1ccc(Br)cc1)NCc1ccc(F)cc1,?,.,/,.,24µM,.
COc1ccc(/C=N/NC(=O)C(=O)/C=C2\NC3(CCCC3)Cc3ccccc32)cc1,.,23µM,.,.,.,.
Nc1nc(CN2CCN(c3ccccc3F)CC2)nc(Nc2ccc3c(c2)OCCO3)n1,.,23.1µM,.,.,.,.
Cc1nc2ccccc2c2oc(C(=O)NCc3ccccn3)cc12,.,18µM,.,.,.,.
CC(C)(C)OC(=O)NCCCCCNC(=O)c1[nH]cnc1C(=O)NC1CCN(C(=O)OC(C)(C)C)CC1,.,?,/,.,.,.
COc1cc(C(=O)NCc2cc(C)nc3ccccc23)cc(OC)c1OC,.,.,.,.,.,.
C/C(=N/NC(=O)CN(c1ccccc1)S(=O)(=O)c1ccccc1)c1ccccc1O,.,13µM,.,?,.,.
COc1ccc(N(CC(=O)Nc2cccc(OC)c2)S(=O)(=O)c2c(C)nn(C)c2C)cc1,.,.,.,.,.,.
CCC1=C(NCc2ccccc2)COC1=O,.,/,/,/,/,/
CCCc1nc2sc3ccccc3c(=O)c2c(=O)n1Cc1ccc(OC)cc1,.,23µM,.,.,.,.
CC1CCC2(CC1)NC(=O)N(CC(=O)NCc1ccc(F)cc1)C2=O (stereo not given),.,.,/,?,.,.
Cc1ccc(NC(=O)Nc2ccccc2F)cc1S(=O)(=O)N1CCOCC1,.,21µM,/,.,.,.
O=C1c2ccccc2C(=O)c2c1cccc2N(CCO)CCO,.,.,.,?,.,.
SMILES,Tb PGK inh,ELG1 DNA repair,PKM2 act,Rango-impB inh,Tb PFK inh,Rango dissoc inh
CN(C)c1ccc(C=C(c2nnnn2-c2ccccc2)c2nnnn2-c2ccccc2)cc1,.,11.6µM,.,?,.,?
COc1cc2[nH]c(=O)n(CCCCCC(=O)N3CC=C(c4ccccc4)CC3)c(=O)c2cc1OC,.,8.2µM,.,.,.,.
CCOc1ccc(Oc2ccc(S(=O)(=O)N3CCOCC3)cc2N)cc1,.,9.2µM,.,.,.,.
COC(=O)CSc1nc(COc2ccccc2)nc2ccccc12,.,.,.,.,.,.
CCCCCN(C(=O)CCC(=O)OCC(=O)N(CC)C1CCCCC1)c1c(N)n(CCCC)c(=O)[nH]c1=O,.,.,/,.,.,.
CCOC(=O)c1[nH]c2cc3c(cc2c1NC(=O)CN1CCN(CCO)CC1)OCO3,.,.,.,.,.,.
O=C(Nc1ccc(OCC(=O)N2CCOCC2)cc1)c1ccccc1Cl,.,?,.,.,.,.
CC(=O)N1c2c(cc(Br)cc2S(=O)(=O)N2CCN(c3ccccc3F)CC2)CC1C (stereo not given),.,?,.,.,.,.
Cc1ccc(OCCn2c(C3CC(=O)N(Cc4ccccc4)C3)nc3ccccc32)cc1 (stereo not given),.,14.6µM,.,.,.,.
C=CCC[C@@H](Cc1ccc(F)cc1)C(=O)OC[C@H](C)NC(=O)[C@@H](CC=C)CC(=O)N(CCO)Cc1ccccc1,.,?,/,.,.,.
CCN(CC)CC(O)CNc1ccnc2c(Cl)ccc(Cl)c12 (stereo not given),.,/,/,.,/,.
CCS(=O)(=O)N1CCN(S(=O)(=O)c2ccc3c(c2)OCCO3)CC1,.,.,3.5µM,.,.,.
COCCNC(=O)c1cccc(Nc2nc(-c3ccccc3)c3cc(Cl)ccc3n2)c1,.,21µM,.,?,.,?
Cc1cccc(N2CCN(C(=O)CCCn3c(=S)[nH]c4cc5c(cc4c3=O)OCO5)CC2)c1C,.,10µM,?,.,.,.
